The list is not random: actives were taken first. Their share in the collection is about 27%.
CYP2C9 activ: human CYP2C9 activators, primary screen, biochemical, luminescence; Cytochrome P450 2C9 (Homo sapiens), P11712; recombinant CYP2C9, luciferin-H conversion; hits give high values; factor 1 = untreated enzyme, 0 = blocked; activation factor at 5 µM; 1.4% of 96,000 active;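 active = activation factor of 2 or more for CYP2C9 at a 5 µM dose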;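 note: 0 = sulfaphenazole-blocked wells and 1 = vehicle-only wells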
CYP2C9 inhib: blockers of cytochrome P450 2C9 activity – biochemical, luminescence, ADME assay, primary screen | P11712 | CYP2C9 Supersomes, luciferin-H conversion | inhibition, % at 5 µM | 20% of 96,000 active | AID 777, 2007;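 active = blocking of liver enzyme CYP2C9 beyond about 50% at 5 µM, limit read from the data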
CYP2C19 act: human CYP2C19 activators, primary screen, biochemical, luminescence | Cytochrome P450 2C19 (Homo sapiens), P33261 | recombinant CYP2C19, luciferin-H EGE luminescence; hits give high values; 0 = fully inhibited enzyme, 1 = untreated enzyme | activation factor at 5 µM | 96,000 tested, under 10 active;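 active = activation factor of at least 2 at 5 µM in the primary screen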;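 note: 0 = wells with 2.5 mM tranylcypromine and 1 = vehicle-only wells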
Cav3 T inh: Cav3.2 calcium influx blockers – cell-based, Fluo-4 calcium fluorescence, FDSS, MLSMR library, primary screen; Voltage-dependent T-type calcium channel subunit alpha-1H (Homo sapiens), O95180; Cav3.2-expressing cells; hits give low values; B-score at 10 µM; 4% of 100,000 active;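 active = single-dose well whose peak fluorescence ratio is a statistical outlier from its plate by either plate-standardised score or position-corrected B-score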
CYP2C19 inhib: blockers of cytochrome P450 2C19 activity – biochemical, luminescence, ADME assay, primary screen. P33261. CYP2C19 Supersomes, luciferin-H EGE luminescence, 30 min. inhibition, % at 5 µM. 21% of 96,000 active. AID 778, 2007;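 active = CYP2C19 inhibition above a set limit at 5 µM in the primary screen, cut at about 50% in these data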;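 note: plate controls were negative control wells for no effect and 2.5 mM tranylcypromine positive control for full effect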
* = called active by the depositor.

What do the screens show for `COc1ccc(CC(=O)OCC(=O)NC(=O)NC23CC4CC(CC(C4)C2)C3)cc1`?
CYP2C9 activ: 0.3; CYP2C9 inhib: 66*; CYP2C19 act: 0.7; Cav3 T inh: -8*; CYP2C19 inhib: 32

Results for COc1ccccc1S(=O)(=O)Cc1ccc(C(=O)NC2CCCCC2)o1 ?
CYP2C9 activ: 0.9; CYP2C9 inhib: 7; CYP2C19 act: 0.9; CYP2C19 inhib: 7

What do the screens show for `CCOC(=O)C1C(=O)CC(C)(O)C(C(=O)OCC)C1c1ccccc1OC` (configuration not stated)?
CYP2C9 activ: 1.1; CYP2C9 inhib: -10; CYP2C19 act: 1; Cav3 T inh: -0.066; CYP2C19 inhib: -4

Results for COc1ccc(S(=O)(=O)Cc2ccc(C(=O)NCCCN(C)c3ccccc3)o2)cc1 ?
CYP2C9 activ: 0; CYP2C9 inhib: 98*; CYP2C19 act: 0.5; Cav3 T inh: -0.77; CYP2C19 inhib: 47

What do the screens show for `CC(C)CC(OC(=O)c1ccco1)C(=O)NC1CCCCC1` (configuration not stated)?
CYP2C9 activ: 0.1; CYP2C9 inhib: 87*; CYP2C19 act: 0.2; Cav3 T inh: 0.77; CYP2C19 inhib: 83*

What do the screens show for `CSc1nc(N)nc(-c2cccs2)c1C#N`?
CYP2C9 activ: 0.4; CYP2C9 inhib: 58*; CYP2C19 act: 0.2; Cav3 T inh: 2.9; CYP2C19 inhib: 78*

How did CN(C)CC(C)(C)CNS(=O)(=O)c1cccc(Cl)c1Cl do in these assays?
CYP2C9 activ: 0.7; CYP2C9 inhib: 32; CYP2C19 act: 0.2; Cav3 T inh: 1.3; CYP2C19 inhib: 77*

Results for COc1ccccc1NC(=O)CSc1nnc(C)o1 ?
CYP2C9 activ: 1; CYP2C9 inhib: -4; CYP2C19 act: 1; Cav3 T inh: -0.015; CYP2C19 inhib: -2

How did O=C(N=Nc1c(O)[nH]c2ccc(Br)cc12)c1ccccc1-n1cccc1 do in these assays?
CYP2C9 activ: 0.4; CYP2C9 inhib: 64*; CYP2C19 act: 0.6; CYP2C19 inhib: 36

What do the screens show for `O=C(CN1CCc2ccccc2C1)c1cccs1`?
CYP2C9 activ: 0.8; CYP2C9 inhib: 24; CYP2C19 act: 0.1; Cav3 T inh: 0.54; CYP2C19 inhib: 92*

What do the screens show for `COC(=O)c1c(F)c(F)c(NCCO)c(F)c1F`?
CYP2C9 activ: 1.1; CYP2C9 inhib: -7; CYP2C19 act: 1; Cav3 T inh: 0.24; CYP2C19 inhib: 2

How did NC(=O)c1oc2ccccc2c1NC(=O)c1ccc(F)cc1 do in these assays?
CYP2C9 activ: 1.8; CYP2C9 inhib: -82; CYP2C19 act: 1; Cav3 T inh: 0.95; CYP2C19 inhib: 4

How did COCCN(C(=O)Cc1cccs1)c1nnc(-c2ccncc2)s1 do in these assays?
CYP2C9 activ: 0.3; CYP2C9 inhib: 73*; CYP2C19 act: 0; Cav3 T inh: 0.98; CYP2C19 inhib: 98*

What do the screens show for `COc1cccc(-n2c(SC3CCOC3=O)nc3ccccc3c2=O)c1` (configuration not stated)?
Cav3 T inh: 0.06

Results for CC(C)CCn1c(N2CCN(c3cccc(Cl)c3)CC2)nc2c1c(=O)[nH]c(=O)n2C ?
Cav3 T inh: -8.5*

What do the screens show for `C[C@H](CO)NC(=O)[C@@H]1C[C@H]1[C@@H](NP(=O)(c1ccccc1)c1ccccc1)c1ccccc1`?
Cav3 T inh: -0.58

Results for Cc1[nH]nc2ncc(C(=O)c3cc(Cl)cc(Cl)c3O)cc12 ?
CYP2C9 activ: 0.7; CYP2C9 inhib: 32; CYP2C19 act: 1; Cav3 T inh: -1.7; CYP2C19 inhib: -3

How did CCc1ccc(-n2c(SCC(=O)Nc3cc(C)[nH]n3)nc3[nH]ncc3c2=O)cc1 do in these assays?
CYP2C9 activ: 0.9; CYP2C9 inhib: 6; CYP2C19 act: 1; Cav3 T inh: 0.22; CYP2C19 inhib: 4

How did O=C(CSCC(=O)OCC(=O)c1ccc(Br)cc1)Nc1cccc2ccccc12 do in these assays?
CYP2C9 activ: 0.8; CYP2C9 inhib: 21; CYP2C19 act: 0.7; Cav3 T inh: -0.034; CYP2C19 inhib: 34

How did Cn1nnnc1SCSc1nnnn1C do in these assays?
CYP2C9 activ: 0.8; CYP2C9 inhib: 23; CYP2C19 act: 1; Cav3 T inh: 0.29; CYP2C19 inhib: -5

Results for CCN(CC)S(=O)(=O)c1cccc(-c2nnc(SC(C)C#N)n2Cc2ccccc2)c1 (configuration not stated) ?
CYP2C9 activ: 0.4; CYP2C9 inhib: 64*; CYP2C19 act: 0.4; Cav3 T inh: -0.11; CYP2C19 inhib: 61*

What do the screens show for `OCc1cn(-c2ccccc2)nc1-c1ccc2c(c1)OCCO2`?
CYP2C9 activ: 1; CYP2C9 inhib: 0; CYP2C19 act: 0.8; Cav3 T inh: 0.27; CYP2C19 inhib: 20

What do the screens show for `COc1cc(C2C(C#N)=C(N)Oc3n[nH]c(C)c32)cc2c1OCO2` (configuration not stated)?
CYP2C9 activ: 0.4; CYP2C9 inhib: 63*; CYP2C19 act: 0.5; Cav3 T inh: -0.14; CYP2C19 inhib: 55*

What do the screens show for `C=CCOc1c(Cl)cc(C2NC(=O)NC(C)=C2C(=O)OC)cc1Cl` (configuration not stated)?
CYP2C9 activ: 0.6; CYP2C9 inhib: 37; CYP2C19 act: 0.4; Cav3 T inh: -1.5; CYP2C19 inhib: 57*

Results for CCN(CC)CCNC(=O)CS(=O)Cc1nc(-c2ccc(C)cc2)oc1C (configuration not stated) ?
CYP2C9 activ: 0.9; CYP2C9 inhib: 6; CYP2C19 act: 0.9; Cav3 T inh: -0.095; CYP2C19 inhib: 6

Results for COc1cccc(SCc2noc(C(=O)NCc3ccccc3)c2C(=O)NCc2ccccc2)c1 ?
Cav3 T inh: 0.39

What do the screens show for `O=C(CN1CCN(Cc2cccc(Cl)c2)C1=O)NCc1ccccn1`?
CYP2C9 activ: 1.1; CYP2C9 inhib: -12; CYP2C19 act: 1.2; Cav3 T inh: 0.58; CYP2C19 inhib: -20

What do the screens show for `Cc1cc2nn(-c3cccc4ccccc34)nc2cc1N`?
CYP2C9 activ: 0.4; CYP2C9 inhib: 58*; CYP2C19 act: 0.7; Cav3 T inh: -2.3; CYP2C19 inhib: 31

How did c1cc(-c2nnc3sc(C4CCCCC4)nn23)ccn1 do in these assays?
CYP2C9 activ: 0.8; CYP2C9 inhib: 21; CYP2C19 act: 0.1; Cav3 T inh: 0.36; CYP2C19 inhib: 88*

Results for CC(C)CC(=O)Nc1ccc(C(=O)COc2ccc(-c3nnco3)cc2)cc1 ?
CYP2C9 activ: 0.1; CYP2C9 inhib: 93*; CYP2C19 act: 0.3; Cav3 T inh: 0.06; CYP2C19 inhib: 72*

High-throughput results as filed in PubChem.
